Inconclusive results are not listed. Active and inactive are the calls of the source. Unless noted, the call rests on the fitted dose curve; in most records, active means well fitted curve in the direction sought with a large enough effect in the repeat runs; inconclusive means weak or mixed curves; inactive means no such curve, though single readings can be large; an effect the other way counts as inactive or inconclusive.
Columns and labels:
[1] = A CellTox Green Cytotoxicity Assay to monitor cytotoxicity in HepG2 cells - 8 hour (AID 1224890); further: nearly all actives have a fitted effect of over 45% in size
In short: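 Cells and non-lytic dye reagent are dispensed together (600 HepG2 cells/well) and incubated 5 h before DMSO compound transfer. Kinetic fluorescence is then recorded in the same wells during 40 h at 37 C.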

[2] = qHTS assay to identify small molecule antagonists of the estrogen receptor alpha (ER-alpha) signaling pathway using the BG1 cell line in the presence of 0.1 nM 17-beta-estradiol - cell viability counter screen (AID 1259241); further: nearly all actives have a fitted effect of over 40% in size
In short: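 VM7Luc4E2 cells (endogenous full-length ER-alpha, 4xERE-luciferase), cultured 5 days in charcoal-stripped serum, exposed to compounds with 0.1 nM 17beta-estradiol (final) for 22 hr at 37C. Viability read in same wells as live-cell protease fluorescence after 30 min.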

[3] = qHTS assay to identify small molecule antagonists of the androgen receptor (AR) signaling pathway using the MDA cell line in the presence of 0.5 nM R1881 - cell viability counter screen (AID 1259242); further: nearly all actives have a fitted effect of over 45% in size
In short: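 Steps: plate MDA-kb2 cells, rest 5 hr at 37C without CO2; pin in compounds in DMSO; add R1881 to 0.5 nM final; incubate 16 hr; add CellTiter-Fluor, 30 min; read fluorescence.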

[4] = qHTS assay to identify small molecule HDAC inhibitors (AID 1259364); further: potency means the concentration at half of the fitted maximal effect;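 further: wild-type HCT-116 cells with endogenous class I/II HDAC activity; nearly all actives have a fitted effect of over 45% in size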
In short: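 Cells (HCT-116, wild type) are seeded at 1,500 per well, incubated overnight, treated with compound in DMSO for 2 hr, then developed with HDAC-Glo I/II reagent for 30 min at room temperature.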

[5] = qHTS assay to identify small molecule HDAC inhibitors - cell viability counter screen (AID 1259365); further: series mostly up to about 92 µM; nearly all actives have a fitted effect of over 50% in size
In short: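 Wild-type HCT-116 cells, 1,500/well, cultured overnight, then compound-treated 2 h at 37 C. Viability measured as ATP luminescence with CellTiter-Glo after 30 min at room temperature.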

[6] = qHTS assay to identify small molecule agonists of the sonic hedgehog signaling (Shh) pathway - cell viability counter screen (AID 1259366); further: nearly all actives have a fitted effect of over 50% in size
In short: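 NIH/3T3-derived Gli1-Luc reporter cells, 2,000 per well, received compound after 4 h and were treated about 23 h at 37C. Viability measured in the same wells by CellTiter-Fluor fluorescence after 1 h.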

[7] = qHTS assay to identify small molecule antagonists of the sonic hedgehog signaling (Shh) pathway - cell viability counter screen (AID 1259367); further: nearly all actives have a fitted effect of over 55% in size; further: potency means the concentration at half of the fitted maximal effect
In short: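 Cytotoxicity was assessed in parallel with Shh reporter activity by measuring live-cell protease fluorescence (CellTiter-Fluor) in NIH/3T3 cells stably carrying Gli1-Luc, treated with compound under conditioned medium stimulation for 23 hr plus 1 hr reagent incubation.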

[8] = qHTS assay to identify small molecule agonists of the sonic hedgehog signaling (Shh) pathway (AID 1259368; calls by dose curve;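 further: NIH/3T3-derived 3T3Gli1-Luc cells carrying a stable Gli1-driven firefly luciferase reporter; series mostly up to about 92 µM; nearly all actives have a fitted effect of over 15% in size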)
In short: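 Cells of a mouse NIH/3T3 clone stably expressing luciferase under the Gli1 transcriptional response element are exposed to test chemicals for 24 hr at 37 C. Pathway activation is detected as a rise in luminescence.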

[9] = qHTS assay to identify small molecule antagonists of the sonic hedgehog signaling (Shh) pathway (AID 1259369; calls by dose curve; further: nearly all actives have a fitted effect of over 45% in size)
In short: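 Cells are plated and held 4hr at 37 C, compounds (DMSO) are pinned in, conditioned medium is added to stimulate the pathway, and after 24hr luciferase reagent is added for 30min before luminescence is read.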

[10] = biological target: Estrogen receptor beta (Homo sapiens) (UniProt Q92731); experiment: qHTS assay to identify small molecule agonists of the estrogen receptor beta (ER-beta) signaling pathway (AID 1259377; active means well fitted activation curve with a large enough effect in the signal ratio in the repeat runs, not every such curve was filed as active; the % refers to the signal ratio)
In short: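 ER-beta-UAS-bla HEK293T cells in medium with 2% charcoal-stripped FBS were exposed to compounds for 16 h at 37C. Beta-lactamase reporter activity was read as fluorescence after 2 h with LiveBLAzer B/G FRET substrate at room temperature.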

[11] = biological target: Estrogen receptor beta (Homo sapiens) (UniProt Q92731); experiment: qHTS assay to identify small molecule antagonists of the estrogen receptor beta (ER-beta) signaling pathway (AID 1259378; active means well fitted inhibition curve with a large enough effect in the signal ratio in the repeat runs, not every such curve was filed as active; the % refers to the signal ratio)
In short: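 ER-beta-UAS-bla HEK293T (GripTite) cells in 2% charcoal-stripped FBS medium were preincubated 6 hr at 37C, dosed with compound, then stimulated with 1 nM E2 (final) for 16 hr; beta-lactamase reporter read by B/G FRET fluorescence after 2 hr substrate loading.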

[12] = qHTS assay to identify small molecule agonists of the androgen receptor (AR) signaling pathway in the presence of an antagonist - cell viability counter screen (AID 1259379);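 further: MDA-kb2 human breast cancer cells carrying an MMTV luciferase reporter; series mostly up to about 92 µM; nearly all actives have a fitted effect of over 25% in size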
In short: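 Cytotoxicity is assessed by CellTiter-Fluor in MDA-kb2 cells carrying an MMTV-driven luciferase reporter. Cells receive 3.0uM nilutamide plus compounds at 15 concentrations and incubate 16 hr at 37C without CO2 before fluorescence reading.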

[13] = qHTS assay to identify small molecule agonists of the estrogen receptor beta (ER-beta) signaling pathway - cell viability counter screen (AID 1259380); further: nearly all actives have a fitted effect of over 30% in size; further: potency means the concentration at half of the fitted maximal effect
In short: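 Cytotoxicity is measured in parallel with the reporter screen: after 16 hr compound exposure at 37C and a 2 hr LiveBLAzer step, CellTiter-Glo is added to the same ER-beta-UAS-bla HEK293T wells and luminescence read after 30 min.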

[14] = qHTS assay to identify small molecule antagonists of the estrogen receptor beta (ER-beta) signaling pathway - cell viability counter screen (AID 1259382); further: series mostly up to about 92 µM; nearly all actives have a fitted effect of over 55% in size
In short: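 Cytotoxicity counter screen multiplexed with the beta-lactamase antagonist assay: GripTite HEK293T ER-beta-bla cells were treated 16 hr with test chemicals in the presence of 1nM 17-beta-estradiol, and viability was measured by CellTiter-Glo.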

[15] = qHTS assay to identify small molecule agonists or antagonists of the thyroid stimulating hormone receptor (TSHR) signaling pathway - wild type cell line counter screen (AID 1259384; calls by dose curve)
In short: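 Wild-type HEK293 cells were plated 18 h at 37 C/5% CO2, pin-dosed with compound plus Ro20-1724 medium, held 30 min at room temperature, then given cAMP-d2 and anti-cAMP-cryptate; fluorescence was read after 1 h. Fifteen concentrations, triplicate.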

[16] = biological target: Estrogen receptor (Homo sapiens) (UniProt P03372); experiment: qHTS assay to identify small molecule agonists of the estrogen receptor alpha (ER-alpha) signaling pathway in the presence of an antagonist (AID 1259383; calls by dose curve; further: nearly all actives have a fitted effect of over 15% in size; further: potency means the concentration at half of the fitted maximal effect; on activation: top concentration of the series differs between compounds)
In short: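 Agonist-mode confirmation in the presence of the ER antagonist ICI-182,780 at 10.0nM final. Breast-derived VM7Luc4E2 reporter cells were exposed to compounds for 22hr, and ERE-driven luciferase was quantified by luminescence.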

[17] = biological target: Androgen receptor (Homo sapiens) (UniProt P10275); experiment: qHTS assay to identify small molecule antagonists of the androgen receptor (AR) signaling pathway using the MDA cell line in the presence of 0.5 nM R1881 (AID 1259243); further: nearly all actives have a fitted effect of over 50% in size
In short: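 Stably transfected MDA-kb2 cells express luciferase from an MMTV promoter bearing both AR and GR response elements. Compounds plus 0.5 nM R1881 (final) were incubated 16 hr at 37C without CO2, then luminescence measured.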

[18] = biological target: Estrogen receptor (Homo sapiens) (UniProt P03372); experiment: qHTS assay to identify small molecule antagonists of the estrogen receptor alpha (ER-alpha) signaling pathway using the BG1 cell line in the presence of 0.1 nM 17-beta-estradiol (AID 1259244); further: nearly all actives have a fitted effect of over 50% in size
In short: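 Antagonist mode: compounds in DMSO are pinned onto VM7Luc4E2 reporter cells, 0.1 nM final 17beta-estradiol is added, and after 22 h at 37C luciferase luminescence is measured with ONE-Glo.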

[19] = qHTS assay to identify small molecule phospholipidosis (PLD) inducers (AID 1259344; active means well fitted curve in the direction sought with a large enough effect; an effect the other way counts as inactive or inconclusive)
In short: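 Cells (HepG2, 900 per well) attach for 4 h, receive LipidTOX Red and compound together, incubate 24 h at 37 C, are fixed 30 min with paraformaldehyde/Hoechst, then imaged at one site per well.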

[20] = biological target: Androgen receptor (Homo sapiens) (UniProt P10275); experiment: qHTS assay to identify small molecule agonists of the androgen receptor (AR) signaling pathway in the presence of an antagonist (AID 1259381; calls by dose curve; further: nearly all actives have a fitted effect of over 15% in size)
In short: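 Agonist-mode confirmation screen: human MDA-kb2 cells stably expressing luciferase under an MMTV promoter bearing AR and GR response elements, co-treated with 3.0uM nilutamide (final). Luminescence measured after 16hr compound incubation.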

Measured: Potency

Sequence of Androgen receptor (Homo sapiens) (P10275 whole entry, looked up): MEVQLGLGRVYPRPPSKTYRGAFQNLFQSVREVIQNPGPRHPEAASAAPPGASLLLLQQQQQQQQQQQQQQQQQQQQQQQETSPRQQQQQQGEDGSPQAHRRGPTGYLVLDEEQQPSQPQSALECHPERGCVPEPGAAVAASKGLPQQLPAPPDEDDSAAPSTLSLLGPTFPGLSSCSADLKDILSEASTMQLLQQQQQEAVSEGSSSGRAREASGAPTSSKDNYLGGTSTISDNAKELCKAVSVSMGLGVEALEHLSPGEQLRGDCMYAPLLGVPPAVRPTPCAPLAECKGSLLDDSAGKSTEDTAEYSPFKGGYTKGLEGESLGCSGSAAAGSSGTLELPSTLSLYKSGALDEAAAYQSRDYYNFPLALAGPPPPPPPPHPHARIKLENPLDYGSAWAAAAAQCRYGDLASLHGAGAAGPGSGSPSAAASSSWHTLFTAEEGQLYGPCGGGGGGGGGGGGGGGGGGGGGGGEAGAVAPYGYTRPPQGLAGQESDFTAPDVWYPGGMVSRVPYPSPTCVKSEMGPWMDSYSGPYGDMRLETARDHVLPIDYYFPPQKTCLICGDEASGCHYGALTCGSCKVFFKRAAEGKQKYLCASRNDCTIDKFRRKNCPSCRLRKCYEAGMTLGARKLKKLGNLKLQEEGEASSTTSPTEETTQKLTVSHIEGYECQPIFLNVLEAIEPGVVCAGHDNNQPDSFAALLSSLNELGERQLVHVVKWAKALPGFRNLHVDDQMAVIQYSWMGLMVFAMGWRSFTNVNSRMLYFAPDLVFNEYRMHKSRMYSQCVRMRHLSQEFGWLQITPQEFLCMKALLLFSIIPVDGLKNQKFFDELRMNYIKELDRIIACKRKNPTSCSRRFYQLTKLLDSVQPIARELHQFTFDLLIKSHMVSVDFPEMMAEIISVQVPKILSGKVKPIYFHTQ
Sequence of Estrogen receptor (Homo sapiens) (P03372 whole entry, looked up): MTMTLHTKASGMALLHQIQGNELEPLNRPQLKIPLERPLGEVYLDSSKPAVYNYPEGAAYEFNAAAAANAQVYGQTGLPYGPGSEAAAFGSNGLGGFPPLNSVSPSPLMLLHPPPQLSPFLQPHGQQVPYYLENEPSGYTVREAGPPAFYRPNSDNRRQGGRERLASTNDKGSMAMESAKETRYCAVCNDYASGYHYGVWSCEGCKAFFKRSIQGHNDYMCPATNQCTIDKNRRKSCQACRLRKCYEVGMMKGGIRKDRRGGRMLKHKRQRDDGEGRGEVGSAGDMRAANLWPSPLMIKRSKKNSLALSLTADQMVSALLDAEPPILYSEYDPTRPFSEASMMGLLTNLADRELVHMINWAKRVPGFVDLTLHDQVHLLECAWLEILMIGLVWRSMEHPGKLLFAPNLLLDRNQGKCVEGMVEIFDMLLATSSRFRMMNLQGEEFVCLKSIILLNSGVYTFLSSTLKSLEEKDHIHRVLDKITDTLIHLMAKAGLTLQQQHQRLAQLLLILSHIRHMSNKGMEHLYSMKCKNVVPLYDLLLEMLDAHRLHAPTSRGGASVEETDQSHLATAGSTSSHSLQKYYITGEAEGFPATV
Sequence of Estrogen receptor beta (Homo sapiens) (Q92731 whole entry, looked up): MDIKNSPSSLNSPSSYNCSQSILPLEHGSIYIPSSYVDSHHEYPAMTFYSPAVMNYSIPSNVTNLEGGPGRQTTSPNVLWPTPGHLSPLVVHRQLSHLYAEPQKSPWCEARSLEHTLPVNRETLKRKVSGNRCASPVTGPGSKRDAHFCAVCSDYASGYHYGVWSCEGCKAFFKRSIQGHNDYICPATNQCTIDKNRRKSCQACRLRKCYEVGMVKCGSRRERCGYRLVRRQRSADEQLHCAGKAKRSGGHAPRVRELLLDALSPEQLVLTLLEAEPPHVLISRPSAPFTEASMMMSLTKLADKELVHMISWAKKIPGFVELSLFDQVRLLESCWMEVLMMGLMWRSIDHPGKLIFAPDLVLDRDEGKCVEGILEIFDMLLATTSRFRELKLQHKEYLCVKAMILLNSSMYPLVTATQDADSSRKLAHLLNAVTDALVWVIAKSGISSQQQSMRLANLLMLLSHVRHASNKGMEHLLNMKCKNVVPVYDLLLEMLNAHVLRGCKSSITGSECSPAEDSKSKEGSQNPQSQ

BrCCc1ccccc1
not listed: [16] | [17] | [18] | [19] | [20]
inactive: all other assays above

O=C(O)C(F)(F)C(F)(F)C(F)(F)C(F)(F)C(F)(F)C(F)(F)F
active: [13] 54.5 µM
not listed: [6] | [11] | [14] | [16] | [17] | [18] | [19] | [20]
inactive: all other assays above

CCOC(=O)Nc1cccc(OC(=O)Nc2ccccc2)c1
active: [4] 3.86 µM | [16] 12.2 µM
not listed: [6] | [10] | [15] | [17] | [18] | [19] | [20]
inactive: all other assays above

CCOC(=O)C(SP(=S)(OC)OC)c1ccccc1 (stereo unspecified)
not listed: [6] | [11] | [15] | [16] | [17] | [18] | [19] | [20]
inactive: all other assays above

CCCCS(=O)(=O)Cl
not listed: [9] | [10] | [11] | [16] | [17] | [18] | [19] | [20]
inactive: all other assays above

CC(C)(C)C(=O)C(Cl)Cl
not listed: [16] | [17] | [18] | [19] | [20]
inactive: all other assays above

CNC(=O)Oc1cc(C)c(N(C)C)c(C)c1
inactive: [1] | [2] | [3] | [4] | [5] | [6] | [8] | [11] | [12] | [13] | [14]

COC1=CC(=O)O[C@@H](/C=C/c2ccccc2)C1
active: [4] 24.7 µM
inactive: [1] | [2] | [3] | [5] | [6] | [7] | [10] | [12] | [14] | [15]

[P]#[In]
not listed: [16] | [17] | [18] | [19] | [20]
inactive: all other assays above

CCCCCCCCBr
not listed: [15] | [16] | [17] | [18] | [19] | [20]
inactive: all other assays above

CCOC(=O)COc1ccc(Cl)cc1Cl
not listed: [10] | [11] | [15] | [16] | [17] | [18] | [19] | [20]
inactive: all other assays above

CCN[C@@H](C)Cc1ccccc1
not listed: [3] | [6] | [15]
inactive: all other assays above

N#CC(Br)(Br)C(N)=O
active: [7] 54.5 µM
not listed: [6] | [10] | [11] | [16] | [17] | [18] | [19] | [20]
inactive: all other assays above

COc1cccc([C@@]2(O)CCCC[C@@H]2CN(C)C)c1
not listed: [3] | [5] | [10] | [11] | [15]
inactive: all other assays above

CCCOc1nn(C(=O)NS(=O)(=O)c2ccccc2C(=O)OC)c(=O)n1C
not listed: [3] | [10] | [11] | [16] | [18] | [19]
inactive: all other assays above

NCC1(CC(=O)O)CCCCC1
not listed: [3] | [10] | [11] | [16] | [17] | [18] | [20]
inactive: all other assays above

CC(Cc1ccccc1)NCCCCl (stereo unspecified)
not listed: [3] | [6] | [18] | [19]
inactive: all other assays above

CON(C)C(=O)Nc1ccc(Br)c(Cl)c1
inactive: [1] | [2] | [5] | [6] | [7] | [8] | [11] | [12] | [14]
active: [4] 27.3 µM

Nc1c(Cl)c(F)nc(OCC(=O)O)c1Cl
not listed: [3] | [9] | [19]
inactive: all other assays above

CCN1CCCC1CNC(=O)C(O)(c1ccccc1)c1ccccc1 (stereo unspecified)
not listed: [6] | [10] | [11] | [16] | [17] | [18] | [19] | [20]
inactive: all other assays above

CC[C@@H](CO)NC(=O)[C@@H]1C=C2c3cccc4[nH]cc(c34)C[C@H]2N(C)C1
not listed: [3] | [18]
inactive: all other assays above

CC1=C2[C@H]3OC(=O)[C@@H](C)[C@@H]3CC[C@@]2(C)C=CC1=O
not listed: [3] | [10] | [11] | [15] | [16] | [17] | [18] | [20]
inactive: all other assays above

CC(C)NCC(O)c1ccc([N+](=O)[O-])cc1 (stereo unspecified)
not listed: [3] | [6] | [11] | [15] | [16] | [17] | [18] | [20]
inactive: all other assays above

CCC(C(N)=O)N1CCCC1=O (stereo unspecified)
not listed: [3] | [17] | [18] | [20]
inactive: all other assays above

ClCCCCl
not listed: [3] | [16] | [17] | [18] | [19] | [20]
inactive: all other assays above

Clc1nc(Cl)nc(Nc2ccccc2Cl)n1
not listed: [3] | [17] | [19] | [20]
inactive: all other assays above

Reference: PubChem BioAssay (Tox21)
